Only some compounds are listed: those with a hit (about 7% of all), similar ones and a draw of the others.
PI5P4Ka inh – blocks human PI5P4K alpha kinase activity. PI5P4Kalpha enzyme, ADP-Glo luminescence, 60 min; hits give low values. max response, %. 330,000 tested, 1.2% active. AID 652105; active = max response of -50% or lower; inconclusive = between -30% and -50%; inactive = -30% or higher; also: value at the top dose of about 77 µM; % is scaled to controls: 0 for no effect and ±100 for the full control effect
Target sequence (P48426 whole entry, looked up): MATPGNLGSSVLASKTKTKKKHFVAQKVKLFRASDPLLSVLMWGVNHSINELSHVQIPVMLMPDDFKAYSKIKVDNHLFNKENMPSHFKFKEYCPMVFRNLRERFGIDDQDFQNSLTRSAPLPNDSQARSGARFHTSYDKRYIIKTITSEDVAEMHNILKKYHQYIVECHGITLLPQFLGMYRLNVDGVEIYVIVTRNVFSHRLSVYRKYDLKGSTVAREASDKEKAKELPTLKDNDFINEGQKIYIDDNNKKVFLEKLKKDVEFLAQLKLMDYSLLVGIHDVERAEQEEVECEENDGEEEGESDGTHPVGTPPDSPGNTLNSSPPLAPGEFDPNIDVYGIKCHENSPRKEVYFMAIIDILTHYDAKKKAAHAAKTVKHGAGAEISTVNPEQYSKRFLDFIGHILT
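Luminescence from ADP-Glo served as readout of PI5P4Kalpha activity in a qHTS format. Reaction: enzyme, substrate, compound, ATP at 5 microM final, 60 min at RT.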
BAZ2B inh – blocks human BAZ2B; AlphaScreen BAZ2B-H3K14Ac peptide displacement; Potency, µM (top dose mostly 114 µM), without a hit: top-dose activity change, negative = inhibition, most hits filed as inhibitors; AID 504333; 360,000 tested, 4.4% active; Q9UIF8; also: potency is read from the fitted curve at half-maximal effect; % is scaled to controls: 0 for no effect and ±100 for the full control effect; nearly all actives have a fitted effect of over 60% in size
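Multi-concentration screen (max 110 uM) measuring displacement of acetylated histone H3 peptide from BAZ2B by AlphaScreen, using 50 nM protein, 50 nM peptide and 10 ug/mL streptavidin donor plus Ni-chelate acceptor beads.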
PLK1 PBD block – PLK1 (human) polo-box domain binding inhibition; P53350; Plk1 PBD binding of FITC phosphopeptide, fluorescence polarization; Potency, µM, without a hit: max response, negative = inhibition, hits mostly inhibitors; 360,000 tested, 2.8% active; also: potency is read from the fitted curve at half-maximal effect; series mostly up to about 57 µM; % is scaled to controls: 0 for no effect and ±100 for the full control effect; nearly all actives have a fitted effect of over 65% in size
HP1b binding inh – blocks HP1-beta chromodomain binding to methylated histone tails; P83916; AlphaScreen HP1-beta / biotin-H3K9me3 peptide binding; Potency, µM (doses to about 114 µM), inactives show top-dose activity change, negative = inhibition, actives largely listed as inhibitors; 390,000 tested, 0.56% active; AID 540317; also: potency is read from the fitted curve at half-maximal effect; nearly all actives have a fitted effect of over 70% in size
Target sequence (P83916 whole entry, looked up): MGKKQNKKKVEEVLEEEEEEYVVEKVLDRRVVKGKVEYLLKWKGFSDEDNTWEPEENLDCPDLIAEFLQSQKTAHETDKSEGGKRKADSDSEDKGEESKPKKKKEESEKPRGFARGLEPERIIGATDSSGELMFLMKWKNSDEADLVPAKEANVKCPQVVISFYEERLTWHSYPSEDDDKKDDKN
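Compound inhibition of the preformed complex between 50 nM HP1-beta and 50 nM biotinylated H3K9me3 peptide was read by AlphaScreen. Buffer was PBS pH 7.4 with 0.01% Tween-20. Incubations ran 30 min at room temperature, with 10 ug/mL donor/acceptor beads.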
KAT2A inh – inhibitors of human GCN5L2 histone acetyltransferase. Q92830. GCN5L2 HAT assay, ThioGlo1 CoA-SH fluorescence. Potency, µM (series often up to 58.9 µM), for the others: at the top dose activity change, negative = inhibition, most hits filed as inhibitors. 390,000 tested, 0.21% active. AID 504327; also: potency is read from the fitted curve at half-maximal effect; % is scaled to controls: 0 for no effect and ±100 for the full control effect
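qHTS, 1536-well. 20nM enzyme, pH 7.5 HEPES/EDTA/Tween-20 buffer; 15 min compound preinc., RT. Start: 75uM H3(1-25), 70uM AcCoA, 50uM ThioGlo1. Read Ex340/Em540 at t=0 (autofluorescence flag) and t=20 min.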
JMJD2A Tudor inh – inhibitors of human JMJD2A Tudor domain. AlphaScreen JMJD2A-Tudor / H3K4me3 peptide binding. Potency, µM (highest dose often 114 µM), inactives show at the top dose activity change, negative = inhibition, most hits filed as inhibitors. 390,000 tested, 4.4% active. AID 504339; also: potency is read from the fitted curve at half-maximal effect; % is scaled to controls: 0 for no effect and ±100 for the full control effect; nearly all actives have a fitted effect of over 50% in size
* = called active by the depositor; ? = inconclusive; · = no result given; [ ] = dose if it differs, or a comment. Unless noted, calls follow the shape of the dose curve; as a rule, active = well fitted curve in the direction sought with a large enough effect; inconclusive = small, poorly fitted or top-dose-only effect, or another doubt; inactive = no such curve, though single readings can be large; an effect the other way counts as inactive or inconclusive.

SMILES | PI5P4Ka inh | BAZ2B inh | PLK1 PBD block | HP1b binding inh | KAT2A inh | JMJD2A Tudor inh
COc1cc(C(N)=O)cc(Cl)c1OC | -1 | -1% | -7% | 14% | 1% | -9%
CC(O)CSc1nc2c(c(=O)[nH]c(=O)n2C)n1CC(O)COc1ccccc1 (stereo unspecified) | -2 | -20% | 27µM* | -9% | -12% | -4%
Cc1ccc([C@H]2C(C(=O)O)=CC[C@@H](c3ccc(Cl)c(Cl)c3)N2S(=O)(=O)c2ccc(C)cc2)cc1 | -4 | · | 30µM* | 67% | ? | -21%
Cc1ccc(S(=O)(=O)N(Cc2n[nH]c(=S)n2-c2ccccc2)c2ccccc2)cc1 | 2 | ? | -12% | 24% | -6% | -28%
COc1ccc2c(c1)CCc1c(C(=O)NCC(C)C)noc1-2 | 13 | -3% | -8% | 68% | -10% | -8%[11.4 µM]
CN(C)c1ccc2c(c1)OC(N)=C(C#N)C2c1cccc(F)c1 (stereo unspecified) | · | ? | 14% | ? | -9% | 50µM*
Cc1cccc(NC(=O)CSc2nc(-c3ccco3)nc3cc(=O)[nH]n23)c1 | · | 79µM* | · | 27% | -12% | -20%
CCOC(=O)c1c(-c2ccc(C)cc2)csc1NC(=O)C1CCCO1 (stereo unspecified) | 2 | 5% | 5% | 66% | -8% | 26%
O=C(CN(Cc1cccs1)C(=O)c1csnn1)NC1CCCC1 | 1 | 13% | 27µM* | ? | 4% | 79µM*
Cc1c(C(=O)Nc2ccccc2)csc1-c1ccccc1 | -7 | 4% | -9% | 10% | 4% | -18%
COc1ccc(N2CCN(CCCNC(=O)c3nnc(Cc4ccc(F)cc4)o3)CC2)cc1 | · | 35µM* | · | 7% | -11% | -8%
CNC(=S)N1N=C(c2ccc(OC)cc2)CC1c1ccc(N(C)C)cc1 (stereo unspecified) | 2 | 11µM* | 1% | -52% | -18% | 35µM*
Cc1ccc(S(=O)(=O)c2c(N)n(CCCO)c3nc4ccccc4nc23)cc1 | -6 | 56µM* | -13% | 45% | -9% | -2%
Cc1c(N=C2Nc3cccc4cccc2c34)c(=O)n(-c2ccccc2)n1C | -2 | 5% | 80% | 22% | -4% | -12%
COc1ccc(Br)cc1C(=O)NC(=S)Nc1ccc(Cl)c(C(=O)O)c1 | -65* | -10% | 12µM* | ? | -5% | -22%
O=C(Nc1nnc(-c2ccc3c(c2)CCCC3)o1)c1c(F)cccc1F | 1 | -1% | -19% | 30% | -12% | -13%
c1ccc2c(OCCCCN3CCCC3)cccc2c1 | 4 | 56µM* | -1% | ? | -8% | 40µM*
CC(/C=C/c1ccc(C)o1)=C\C(=O)O | -5 | -3% | -27% | -16% | ? | -31%
COc1cccc(O)c1O | · | · | · | · | -20% | ·
Cc1sc(NC(=O)CCS(=O)(=O)c2ccccc2)c(C#N)c1C | ? | 3% | 13µM* | ? | -25% | -34%
CCCNC(=O)c1ccccc1NS(=O)(=O)c1ccc(OC)c(OC)c1 | -2 | -2% | -5% | 40% | -2% | 0%
C=C(C)CCOC(=O)C(CC(=O)O)NCc1ccco1 (stereo unspecified) | -9 | 35µM* | ? | -18% | -5% | 35µM*
CCCCCCCCN1C(=O)[C@H](CC(=O)NCc2ccc(C)o2)C[C@@]2(C(=O)OC)CCCCC=C12 | -65* | · | -13% | · | · | ·
CCOC(=O)C(NC(=O)NCc1ccc(F)cc1)(OCC)C(F)(F)F (stereo unspecified) | -2 | 12% | -2% | 30% | 1% | -7%
Cc1ccc(C(=O)OC(C)C(=O)Nc2ccc(Cl)cn2)s1 (stereo unspecified) | -5 | 7% | -10% | 55% | -10% | 4%
SMILES | PI5P4Ka inh | BAZ2B inh | PLK1 PBD block | HP1b binding inh | KAT2A inh | JMJD2A Tudor inh
CNC(=O)c1[nH]cnc1C(=O)Nc1ccccc1 | -3 | ? | 1% | 22% | -3% | -23%
CCOC(=O)NC1(Nc2cccc(Cl)c2)Oc2ccccc2O1 | 0 | 3% | -4% | ? | 43% | 40µM*
Nc1cc(N)cc(-c2nc3ccccc3o2)c1 | -7 | · | -4% | -2% | · | ?
Cc1ccccc1N1C(S)=C(C#N)C(=O)NC1c1cccs1 (stereo unspecified) | -29 | ? | ? | 26% | -7% | -27%
CC(=O)c1c(COC(=O)c2ccco2)nc2ccccc2[n+]1[O-] | ? | 50µM* | -1% | 6% | -25% | -13%
COc1ccc(NC(=O)c2c(NCc3sccc3C)sc3c2CCCCC3)c(OC)c1 | · | 32µM* | · | -18% | -21% | ?
O=C(CN1C(=O)COc2ccc(S(=O)(=O)N3CCOCC3)cc21)Nc1ccc(F)c(Cl)c1 | · | -20% | · | 30% | -4% | -6%
COc1ccc(OC)c(C2C=C(C34CC5CC(CC(C5)C3)C4)NC(=S)N2)c1 (stereo unspecified) | -8 | 32µM* | -15% | ? | -9% | ?
N#CC1=C(N)N(c2ccc(F)cc2)C2=C(C1c1ccc(O)cc1)S(=O)(=O)CC2 (stereo unspecified) | ? | 35µM* | 15µM* | 40µM* | -21% | 32µM*
Cc1[nH]c2ccccc2c1SCc1n[nH]c(=S)n1C | -10 | -15% | -15% | 15% | -20% | 10µM*
N#Cc1cccc(C(=O)C(=O)N2CCC(Cc3ccccc3)CC2)c1 | -2 | · | 1% | · | · | ·
Cc1nc2c(-c3ccc(F)cc3)c(C)nn2c(C)c1CCC(=O)NCc1cccc(Cl)c1 | · | -14% | · | 35% | -6% | -6%
Cc1ccc(C)c(N2CCN(S(=O)(=O)c3ccc4[nH]c5c(c4c3)CCCC5)CC2)c1 | · | -35% | · | 17% | -13% | -36%
Cc1ccc(NC(=O)CCN2C(=O)c3cccc4cccc(c34)C2=O)cc1 | -8 | ? | -11% | 25% | 0% | -17%
O=C(Nc1cccc(S(=O)(=O)NC2=NCCC2)c1)c1cc(=O)[nH]c2ccccc12 | 1 | 6% | -6% | 23% | -4% | -6%
